Assay results reported in the supplement of paper PMC10933113.
Counter-ions that a name gives are not always drawn. ± gives the uncertainty stated by the source.

Each compound was assayed on THP-1 (assay: CD54 surface expression induction over DMSO control (% over DMSO); higher = stronger dendritic cell activation). Conditions: exposure time: 24 h.
Method: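 hCLAT-like CD54 and CD86 surface expression on THP1 cells after 24 h exposure at a single concentration (highest non-cytotoxic concentration, or 100-200 µM if not cytotoxic). Flow cytometry (iQue) was run on 5,000 live cells.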

Going from `O=C(Nc1ncc([N+](=O)[O-])s1)c1cccs1` [Tenonitrozole] (10 µM) to `NC(=O)n1c(O)c(C(=O)c2cccs2)c2cc(Cl)ccc21` [Tenidap*] (200 µM), the “CD54 surface expression induction” value rises from -7 ± 4.7 to 157 ± 35.

Going from `COc1cc(C(C)(C)C)c(O)c(C(C)(C)C)c1` [2,6-Di-tert-butyl-4-methoxyphenol] (200 µM) to `CC(C)(C)OC(=O)c1ccc(O)cc1` [tert-Butyl 4-hydroxybenzoate] (100 µM), the “CD54 surface expression induction” value falls from 14.5 ± 0.32 to 1.75 ± 0.96.

Going from `CC(C)C[C@H](NC(=O)[C@H](Cc1ccccc1)NC(=O)c1cnccn1)B(O)O` [Bortezomib] (10 µM) to `CC(C)CC(NC(=O)OCC1c2ccccc2-c2ccccc21)C(=O)O` (stereo in doubt) [N-(9-Fluorenylmethoxycarbonyl)-L-leucine] (100 µM), the “CD54 surface expression induction” value falls from 28.8 ± 9.9 to -11.5 ± 0.49.

`O=C(Oc1ccccc1)c1cccc(C(=O)Oc2ccccc2)c1` [Diphenyl isophthalate] (200 µM) and `c1ccc2cc3c(ccc4ccccc43)cc2c1` [Benz(a)anthracene] (200 µM) are within error of each other in “CD54 surface expression induction” value: -2.76 ± 5 for the first, -2.28 ± 4.7 for the second.

`C=CC(=O)OCCn1c(=O)n(CCOC(=O)C=C)c(=O)n(CCOC(=O)C=C)c1=O` (10 µM) and `C=CC(=O)OCCCCCCOC(=O)C=C` [1,6-Hexanediol diacrylate] (100 µM) are within error of each other in “CD54 surface expression induction” value: 3.33 ± 5.3 for the first, -4.54 ± 2.9 for the second.

`Nc1cc(-c2ccncc2)c[nH]c1=O` [Amrinone] (100 µM) and `O=c1[nH]sc2cc(Cl)ccc12` [Ticlatone] (10 µM) are within error of each other in “CD54 surface expression induction” value: -1.65 ± 0.59 for the first, -4.79 ± 7.2 for the second.

Compared with `Oc1ccc(/C=C/c2cc(O)cc(O)c2)cc1` [Resveratrol] (100 µM), `O=c1cc(-c2ccccc2)oc2cc(O)cc(O)c12` [Chrysin] (100 µM) is higher in “CD54 surface expression induction” value: 1.74 ± 6.8 for the first, 18.9 ± 1.4 for the second.

Going from `CC[C@@]1(O)C(=O)OCc2c1cc1n(c2=O)Cc2c-1nc1ccccc1c2/C=N/OC(C)(C)C` [Gimatecan] (10 µM) to `Cc1ccc2c(c1[N+](=O)[O-])C(=O)c1ccccc1C2=O` [2-Methyl-1-nitroanthraquinone] (10 µM), the “CD54 surface expression induction” value rises from -15.7 ± 5 to 4.18 ± 2.8.

Going from `C/C=C/C=C/CCCCCCCO` [Codlelure] (200 µM) to `COC(=O)CCCCCCCC(=O)OC` [Dimethyl nonanedioate] (200 µM), the “CD54 surface expression induction” value rises from -18.9 ± 4 to -1.14 ± 2.1.

Compared with `CC1=C(/C=C/C(C)=C/C=C/C(C)=C/C=O)C(C)(C)CCC1` [13-cis-Retinal (Vitamin A aldehyde)] (100 µM), `CC1=C(/C=C/C(C)=C\C=C\C(C)=C\C(=O)O)C(C)(C)CCC1` [9-cis Retinoic acid] (100 µM) is lower in “CD54 surface expression induction” value: 188 ± 9.3 for the first, 44.4 ± 15 for the second.

Compared with `COc1ccc(C(=O)/C(Br)=C\C(=O)O)cc1` [Cytembena] (200 µM), `CC(C)=CCOc1ccc(/C=C/C(=O)c2ccc(OCC=C(C)C)cc2OCC(=O)O)cc1` [Sofalcone] (100 µM) is lower in “CD54 surface expression induction” value: 62.5 ± 6.9 for the first, -27.7 ± 3.9 for the second.

Compared with `COc1cccc2c1C(=O)c1c(O)c3c(c(O)c1C2=O)C[C@@](O)(C(=O)CO)C[C@@H]3O[C@H]1C[C@H](N)[C@H](O[C@@H]2CCCCO2)[C@H](C)O1` [Pirarubicin*] (10 µM), `COc1cc(Nc2c(C#N)cnc3cc(OCCCN4CCN(C)CC4)c(OC)cc23)c(Cl)cc1Cl` [Bosutinib] (100 µM) is lower in “CD54 surface expression induction” value: 263 ± 46 for the first, -7.93 ± 2.6 for the second.

Going from `CC(=O)Oc1ccc(C2(c3ccc(OC(C)=O)cc3)C(=O)Nc3ccccc32)cc1` [Oxyphenisatin acetate] (100 µM) to `COC(=O)Nc1nc2cc(Sc3ccccc3)ccc2[nH]1` [Fenbendazole] (100 µM), the “CD54 surface expression induction” value falls from 9.56 ± 1.9 to -38.1 ± 4.2.

Compared with `CCN(CC)CCSC(=O)C(c1ccccc1)c1ccccc1` [Thiphenamil] (200 µM), `Nc1ccc(Nc2ccccc2)cc1` [N-Phenyl-1,4-benzenediamine] (200 µM) is lower in “CD54 surface expression induction” value: 99.2 ± 12 for the first, 46.9 ± 11 for the second.

First: CCCCCOc1ccccc1/C(=C\SC)n1ccnc1 [Neticonazole] (100 µM)
Second: c1ccc(-c2ccccn2)nc1 [2,2'-Dipyridyl] (200 µM)
The “CD54 surface expression induction” value of the first is higher: 17.2 ± 5 for the first, -9.09 ± 20 for the second.

First: Clc1ccc(C(Cn2ccnc2)OCc2c(Cl)cccc2Cl)c(Cl)c1 (stereo not given) [Isoconazole] (100 µM)
Second: Clc1ccc2c(c1)Nc1ccccc1S2 [2-Chlorophenothiazine] (100 µM)
The “CD54 surface expression induction” value of the first is higher: 56.6 ± 9.5 for the first, -15.3 ± 22 for the second.

Going from `Cc1c(C)n(CCN(C)C)c2ccc(C(=O)OCCN(C)C)cc12` [Amindocate] (100 µM) to `C=C(C)C(=O)Nc1ccc(Cl)c(Cl)c1` [Chloranocryl] (100 µM), the “CD54 surface expression induction” value rises from -6.56 ± 2.9 to 0.25 ± 0.41.

Going from `CCCCNC(=S)NCCCC` [N,N'-Dibutylthiourea] (10 µM) to `CC(O)C#CC(C)O` (stereo not given) [Hex-3-yne-2,5-diol] (10 µM), the “CD54 surface expression induction” value rises from -6.77 ± 3.8 to 6.05 ± 3.8.

Compared with `Nc1ccc(/N=N/c2ccccc2)c(N)n1` [Phenazopyridine hydrochloride] (100 µM), `Nc1ccc2cc3ccccc3cc2c1` [2-Aminoanthracene] (200 µM) is lower in “CD54 surface expression induction” value: -3.19 ± 0.03 for the first, -52.5 ± 1.6 for the second.

First: O=c1n(CC2CO2)c(=O)n(CC2CO2)c(=O)n1CC1CO1 (stereo not given) [Triglycidyl isocyanurate] (10 µM)
Second: O=C(CS)Nc1ccccc1 [Thioglycolic acid anilide] (300 µM)
The “CD54 surface expression induction” value of the first is lower: 4 ± 1.7 for the first, 24 ± 1.8 for the second.
